Source: PubChem BioAssay (National Center for Advancing Translational Sciences (NCATS))
NS1 inh – influenza NS1 inhibition. Potency, µM (doses to about 46.1 µM), inactives show at the highest dose activity, positive = more growth. hit rate 0.4% among 270,000. AID 2326; calls by dose curve; note: actives are rising curves; nearly all actives have a fitted effect of over 50% in size
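S. cerevisiae expressing influenza A NS1, grown in glucose, washed, then diluted 1:100 into pH 6.0 -URA galactose medium with 23 nl compound. Growth recovery read as OD600; NS1-free strain serves as control.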
Sm TGR block – inhibitors of Schistosoma mansoni thioredoxin glutathione reductase; Q962Y6; purified TGR, DTNB reduction, TNB absorbance 405 nm; Potency, µM (series often up to 114 µM), inactives show top-dose activity change, negative = inhibition, usual class: inhibitors; hit rate 3% among 360,000; AID 485364; note: % is set by controls: 0 for no effect and ±100 for the full control effect; nearly all actives have a fitted effect of over 60% in size
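First, TGR (20 nM dispensed) and NADPH were mixed with compound. Second, a 15 min room-temperature incubation followed. Third, further NADPH and then DTNB were added to start the reaction. Finally, TNB absorbance was monitored kinetically.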
Pf growth 48h – P. falciparum growth inhibition at 48 hours (one generation); hit rate 5.9% among 310,000; P. falciparum luciferase growth in erythrocytes, 48 h; Potency, µM (highest dose often 28.7 µM), for the others: at the highest dose activity change, negative = inhibition, actives largely listed as inhibitors; note: % is set by controls: 0 for no effect and ±100 for the full control effect
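Firefly luciferase activity from engineered P. falciparum reports growth; inhibitors lower the luminescent signal. Cultures contained 2% hematocrit erythrocytes at 0.1% final parasitemia.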
AMA1 RON2 block – AMA1-RON2 (P. falciparum) interaction inhibition | AlphaScreen AMA1-biotinylated RON2 peptide binding | Potency, µM (series often up to 58.2 µM), without a hit: top-dose activity change, negative = inhibition, most hits filed as inhibitors | hit rate 0.2% among 360,000;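 note: 0% = vehicle wells and -100% = peptide control; nearly all actives have a fitted effect of over 45% in size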
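AMA1 (3D7) with his tag at 25 nM final met compounds first, then biotinylated RON2 peptide at 25 nM; detection used donor plus acceptor beads, 10 µg/mL apiece, read by AlphaScreen after 30 min at room temperature.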
Pf growth 96h – P. falciparum growth inhibition at 96 hour, primary screen for plastid delayed-death inhibitors | P. falciparum luciferase reporter growth, 96 h | Potency, µM (top dose mostly 28.7 µM), inactives show at the highest dose activity change, negative = inhibition, usual class: inhibitors | hit rate 6.9% among 320,000; note: % is set by controls: 0 for no effect and ±100 for the full control effect
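Two parasite generations (96 h, 37 C, 5% CO2) of compound exposure in infected erythrocytes (0.05% parasitemia, 2% hematocrit). Luciferase-reporter P. falciparum; decreased luminescence indicates inhibited growth, aimed at apicoplast-acting delayed death.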
Starred values were filed as active, the others as inactive; ? = inconclusive; . = no result given; [ ] = dose if it differs, or a comment. Hits are enriched below; roughly 11% of the tested compounds scored in any of these assays. Unless noted, calls come from the whole dose curve; as a rule, active = well fitted curve in the direction sought with a large enough effect; inconclusive = small, poorly fitted or top-dose-only effect, or another doubt; inactive = no such curve, though single readings can be large; an effect the other way counts as inactive or inconclusive. Potency is the fitted concentration of half-maximal effect.

SMILES	NS1 inh	Sm TGR block	Pf growth 48h	AMA1 RON2 block	Pf growth 96h
Cc1ccc(Nc2c(-c3ccccc3O)nc3cnccn23)cc1	.	15%	5.9µM*	-3%	0%
CCC1(c2ccc(F)cc2)NC(=O)N(CC(=O)N2CCc3ccccc32)C1=O (centres undefined)	.	0%	12µM*	-2%	10µM*
COc1cccc(NC(=O)CSC2=Nc3ccccc3C3=NC(CC(=O)NCc4ccc5c(c4)OCO5)C(=O)N23)c1 (centres undefined)	.	1%	.	.	.
Cc1ccc(NP(=O)(Nc2ccc(C)cc2)Nc2ccc(C)cc2)cc1	.	-8%	12µM*	0%	?
O=C(CSc1nc2ccc(Cl)cc2[nH]1)N1CCN(C(=O)c2ccco2)CC1	2%	50µM*	1%	21%	?
S=c1[nH]nc(-c2cccs2)n1/N=C/c1cn(-c2ccccc2)nc1-c1cccs1	13%	1%	60%	36%	56%
COc1ccc(OC)c(NC(=O)CN(Cc2ccc(F)cc2)C2CCCCC2)c1	-10%	5%	4.7µM*	?	?
Cc1cccn2c(=S)[nH]nc12	.	.	.	45%	.
CCCN(CCC)CC(O)CN(c1ccccc1)S(=O)(=O)c1ccc(C)cc1 (centres undefined)	-3%	-29%	.	1%	?
O=C(OCC(=O)c1c[nH]c2ccccc12)c1cccc([N+](=O)[O-])c1	.	-3%	8.3µM*	-1%	13µM*
CN(C)C(CNC(=O)NC1CCCCC1)c1cccnc1 (centres undefined)	7%	40µM*	9%	11%	.
COc1ccc(-c2cc(C(=O)N(C)CCc3ccc(OC)c(OC)c3)c3ccccc3n2)cc1	10%	0%	19%	9%	3%
CSc1nsc(/C=C/Nc2ccc(Cl)cc2)c1C#N	13%	-17%	1.2µM*	-1%	1.2µM*
CCN(CC)CCN1C(=O)c2ccccc2NC1c1ccc(F)cc1 (centres undefined)	-1%	6%	?	11%	?
CC[C@H]1NC(=O)c2cc(S(N)(=O)=O)c(Cl)cc2N1	.	.	-16%[12.8 µM]	.	-23%[12.8 µM]
CCOC(=O)c1nnn(CC(=O)N2N=C(c3ccccc3)CC2c2ccccc2)c1C(=O)OCC (centres undefined)	-1%	-1%	12µM*	0%	?
CCCCCOc1ccc(Br)cc1/C(C)=N/NC1=NCCN1	1%	-19%	5.2µM*	59%	?
O=C(Nc1ccccc1Cl)c1ccccc1CC(O)(c1ccccc1)c1ccccc1	.	.	.	-1%	.
CCc1cccc2c(C(=O)COC(=O)c3ccccc3)c[nH]c12	1%	-10%	199%	-7%	175%
CCOc1ccccc1NC(=O)c1ccc2c(O)c(S(=O)(=O)c3ccccc3)c(=O)[nH]c2c1	.	.	.	-1%	.
COCCCNC(=O)C1CCCN(S(=O)(=O)c2cccc3nsnc23)C1 (centres undefined)	5%	-1%	9%	-5%	-19%
COC(=O)C1CSc2[nH]c(=O)sc2C1c1ccc(OC)c(OC)c1 (centres undefined)	1%	7%	10µM*	0%	?
c1ccc2c(c1)nc1n2C2(N3CCOCC3)CCCC2C1N1CCOCC1 (centres undefined)	-1%	32µM*	25%	-3%	-10%
CC1C/C(=N/N2C(=O)CSC2=S)CC(C)(C)C1 (centres undefined)	7%	?	31%	-10%	13µM*
COc1ccc(C(=O)COC(=O)CCN2C(=O)C3C4CCC(C4)C3C2=O)cc1 (centres undefined)	.	2%	7%	1%	-15%
O=c1c2ccc(Cl)cc2nc(-c2cccc(C(F)(F)F)c2)n1O	-205%	-26%	?	54%	10µM*
CCCN(CCC)CCNC(=O)C1CC(=O)N(c2ccc(OC)cc2)C1c1ccc(OC)cc1 (centres undefined)	-3%	-1%	?	-1%	1.7µM*
Cc1ccc(C)c(-c2nnc(NC(=O)c3ccc([N+](=O)[O-])o3)o2)c1	.	35µM*	9.3µM*	28%	9.3µM*
CC(=O)N1CCN(Cc2cc(=O)oc3ccccc23)CC1	.	.	.	9%	.
